Measurements published in PubChem BioAssay (EPA / NIEHS).
Several values for one entry are separate records, joined by “and”; a condition that tells them apart may be missing. Identical values can stand only once. Some structures have more than one record in an assay (separate samples or runs), and their calls can disagree. Activity calls are given as the source filed them. Rule for the calls: active = hit-call score of the fitted dose curve at least 0.9, where 1 is the maximum; inactive = score below 0.9.

Legend:
[1] = read-out: Urokinase-type plasminogen activator receptor (uPAR), PLAUR (gene 5329); experiment: BSK_4H_uPAR: BioMAP Diversity Plus: 4H Assay for Urokinase-type plasminogen activator receptor (uPAR) Biomarker Activity (AID 2283030); settings: primary human endothelial cells (HUVEC); actives raise or lower the signal
Outline: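 Primary human umbilical vein endothelial cells were exposed to chemical for 24 h before cell-surface uPAR was quantified by ELISA. Activity was fitted bidirectionally against the DMSO negative control baseline.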

[2] = read-out: Vascular endothelial growth factor receptor 2 (Homo sapiens) (UniProt P35968); experiment: BSK_4H_VEGFRII: BioMAP Diversity Plus: 4H Assay for Vascular endothelial growth factor receptor 2 (VEGFR2) Biomarker Activity (AID 2283031); settings: primary human endothelial cells (HUVEC); actives raise or lower the signal;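 for AC50: cell-surface VEGFR2 protein level quantified by ELISA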
Outline: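 Primary human umbilical vein endothelial cells in the BioMAP 4H system were dosed with test chemical, and 24 h later VEGFRII was measured by ELISA. Activity was fitted bidirectionally against DMSO as negative control and baseline.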

[3] = read-out: Human Leukocyte Antigen - DR isotype (HLADR), HLA-DRA (gene 3122); experiment: BSK_BE3C_HLADR: BioMAP Diversity Plus: BE3C Assay for Human Leukocyte Antigen - DR isotype (HLADR) Biomarker Activity (AID 2283032); settings: primary human bronchial epithelial cells; actives raise or lower the signal
Outline: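 Human primary bronchial epithelial cells in the BE3C system were exposed to chemicals for 24 h, after which HLA-DR levels were quantified by ELISA. Activity was fitted bidirectionally, gain or loss of signal, against DMSO as negative control and baseline.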

[4] = read-out: Vascular cell adhesion molecule 1 (VCAM1), VCAM1 (gene 7412); experiment: BSK_4H_VCAM1: BioMAP Diversity Plus: 4H Assay for Vascular cell adhesion molecule 1 (VCAM1) Biomarker Activity (AID 2283033); settings: primary human endothelial cells (HUVEC); actives raise or lower the signal
Outline: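 Primary human umbilical vein endothelial cells were exposed to chemicals for 24 h, after which VCAM-1 was quantified by ELISA. Responses were fitted bidirectionally against DMSO as negative control and activity baseline.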

[5] = read-out: Interferon-gamma inducible Protein 10 (IP10), CXCL10 (gene 3627); experiment: BSK_BE3C_IP10: BioMAP Diversity Plus: BE3C Assay for Interferon-gamma inducible Protein 10 (IP10) Biomarker Activity (AID 2283034); settings: primary human bronchial epithelial cells; actives raise or lower the signal
Outline: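 Human primary bronchial epithelial cells were exposed to chemicals for 24 hours, after which IP-10 levels were measured by ELISA. Data were fitted bidirectionally against DMSO, which served as the negative control and activity baseline.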

[6] = read-out: Plasminogen activator inhibitor-1 (PAI1), SERPINE1 (gene 5054); experiment: BSK_BE3C_PAI1: BioMAP Diversity Plus: BE3C Assay for Plasminogen activator inhibitor-1 (PAI1) Biomarker Activity (AID 2283037); settings: primary human bronchial epithelial cells; actives raise or lower the signal
Outline: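 Human primary bronchial epithelial cells were exposed to chemical for 24 h, then PAI-1 was quantified by ELISA. Activity was fitted bidirectionally relative to the DMSO negative control baseline.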

[7] = read-out: urokinase plasminogen activator (uPA), PLAU (gene 5328); experiment: BSK_BE3C_uPA: BioMAP Diversity Plus: BE3C Assay for urokinase plasminogen activator (uPA) Biomarker Activity (AID 2283038); settings: primary human bronchial epithelial cells; actives raise or lower the signal
Outline: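 Human primary bronchial epithelial cells were exposed to chemical for 24 h, then uPA levels were measured by ELISA. Responses were fitted bidirectionally against DMSO as negative control and baseline. Parallel SRB staining of total protein gauged overt cytotoxicity.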

[8] = read-out: Urokinase-type plasminogen activator receptor (uPAR), PLAUR (gene 5329); experiment: BSK_BE3C_uPAR: BioMAP Diversity Plus: BE3C Assay for Urokinase-type plasminogen activator receptor (uPAR) Biomarker Activity (AID 2283039); settings: primary human bronchial epithelial cells; actives raise or lower the signal
Outline: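 Primary human bronchial epithelial cells were dosed with chemical and harvested 24 h later; uPAR was quantified by ELISA. Activity was fitted bidirectionally against DMSO as negative control and baseline.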

[9] = read-out: Interleukin-6 (IL6), IL6 (gene 3569); experiment: BSK_CASM3C_IL6: BioMAP Diversity Plus: CASM3C Assay for Interleukin-6 (IL6) Biomarker Activity for (AID 2283040); settings: primary human coronary artery smooth muscle cells; actives raise or lower the signal
[10] = read-out: Tissue plasminogen activator (tPA), PLAT (gene 5327); experiment: BSK_BE3C_tPA: BioMAP Diversity Plus: BE3C Assay for Tissue plasminogen activator (tPA) Biomarker Activity (AID 2283041); settings: primary human bronchial epithelial cells; actives raise or lower the signal
Outline: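 Human primary bronchial epithelial cells were dosed with chemical and tPA biomarker levels measured by ELISA 24 hours later. Activity was fitted bidirectionally against DMSO as negative control and baseline.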

[11] = read-out: Interleukin-8 (IL8), CXCL8 (gene 3576); experiment: BSK_CASM3C_IL8: BioMAP Diversity Plus: CASM3C Assay for Interleukin-8 (IL8) Biomarker Activity (AID 2283042); settings: primary human coronary artery smooth muscle cells; actives raise or lower the signal;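 note: IL-8 protein level quantified by ELISA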
[12] = read-out: Human Leukocyte Antigen - DR isotype (HLADR), HLA-DRA (gene 3122); experiment: BSK_CASM3C_HLADR: BioMAP Diversity Plus: CASM3C Assay for Human Leukocyte Antigen - DR isotype (HLADR) Biomarker Activity (AID 2283043); settings: primary human coronary artery smooth muscle cells; actives raise or lower the signal;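 note: cell-surface HLA-DR protein level quantified by ELISA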
[13] = read-out: Macrophage colony-stimulating factor (MCSF), CSF1 (gene 1435); experiment: BSK_CASM3C_MCSF: BioMAP Diversity Plus: CASM3C Assay for Macrophage colony-stimulating factor (MCSF) Biomarker Activity (AID 2283044); settings: primary human coronary artery smooth muscle cells; actives raise or lower the signal;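 note: M-CSF protein amount quantified by ELISA after 24 h exposure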
[14] = read-out: Low-density lipoprotein receptor (LDLR), LDLR (gene 3949); experiment: BSK_CASM3C_LDLR: BioMAP Diversity Plus: CASM3C Assay for Low-density lipoprotein receptor (LDLR) Biomarker Activity (AID 2283045); settings: primary human coronary artery smooth muscle cells; actives raise or lower the signal;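 note: LDLR protein level on the cell surface quantified by ELISA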
[15] = read-out: Monocyte Chemoattractant Protein-1 (MCP1), CCL2 (gene 6347); experiment: BSK_CASM3C_MCP1: BioMAP Diversity Plus: CASM3C Assay for Monocyte Chemoattractant Protein-1 (MCP1) Biomarker Activity (AID 2283046); settings: primary human coronary artery smooth muscle cells; actives raise or lower the signal;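 note: MCP-1 level quantified by ELISA 24 h after dosing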
[16] = BSK_CASM3C_Proliferation: Cell Proliferation Assessment in the BioMAP Diversity Plus: CASM3C Assay (AID 2283047); settings: primary human coronary artery smooth muscle cells;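 note: sulforhodamine B total protein stain as relative cell number at 560 nm; sub-confluent cells exposed 48 h before staining; fitted both ways against DMSO so gain or loss of cell number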
[17] = read-out: Monokine induced gamma interferon (MIG), CXCL9 (gene 4283); experiment: BSK_CASM3C_MIG: BioMAP Diversity Plus: CASM3C Assay for Monokine induced gamma interferon (MIG) Biomarker Activity (AID 2283048); settings: primary human coronary artery smooth muscle cells; actives raise or lower the signal
[18] = read-out: serum amyloid A (SAA), SAA1 (gene 6288); experiment: BSK_CASM3C_SAA: BioMAP Diversity Plus: CASM3C Assay for serum amyloid A (SAA) Biomarker Activity (AID 2283049); settings: primary human coronary artery smooth muscle cells; actives raise or lower the signal;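 note: SAA protein level quantified by ELISA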
[19] = read-out: Monokine induced gamma interferon (MIG), CXCL9 (gene 4283); experiment: BSK_BE3C_MIG: BioMAP Diversity Plus: BE3C Assay for Monokine induced gamma interferon (MIG) Biomarker Activity (AID 2283035); settings: primary human bronchial epithelial cells; actives raise or lower the signal;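 note: MIG protein measured by ELISA in BE3C cultures after 24 h of dosing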
Outline: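 ELISA read-out of MIG in human lung bronchial epithelial primary cultures, 24 h post-dosing. Bidirectional curve fit vs DMSO baseline.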

[20] = read-out: Transforming growth factor beta 1 (TGFb1), TGFB1 (gene 7040); experiment: BSK_BE3C_TGFb1: BioMAP Diversity Plus: BE3C Assay for Transforming growth factor beta 1 (TGFb1) Biomarker Activity (AID 2283036); settings: primary human bronchial epithelial cells; actives raise or lower the signal
Outline: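 Human primary bronchial epithelial cells (BE3C system) were dosed with chemical and TGF-b1 levels measured by ELISA at 24 h. Activity was fitted bidirectionally relative to DMSO negative control as baseline.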

Measured: AC50

O=C(Cl)C(F)(F)C(F)(F)C(F)(F)C(F)(F)C(F)(F)C(F)(F)C(F)(F)C(F)(F)F
active: [2] 30 µM | [3] 50 µM and 48.6 µM and 50.7 µM | [5] 39.8 µM and 36.6 µM and 44.6 µM | [7] 51.7 µM and 48.2 µM and 47.1 µM | [8] 47.8 µM and 53.7 µM and 48.4 µM | [10] 27.5 µM and 22.8 µM
inactive: [1] | [2] | [4] | [6] | [9] | [10] | [11] | [12] | [13] | [14] | [15] | [16] | [17] | [18]

C=CC(F)(F)C(F)(F)C(F)(F)C(F)(F)C(F)(F)C(F)(F)C(F)(F)C(F)(F)F
not listed: [20]
inactive: all other assays above

FC(F)(F)C(F)(F)C(F)(F)C(F)(F)C(F)(F)C(F)(F)CC1CO1 (configuration not stated)
not listed: [20]
inactive: all other assays above

FC(F)(F)C(F)(F)C(F)(F)C(F)(F)C(F)(F)C(F)(F)C(F)(F)C(F)(F)F
not listed: [20]
inactive: all other assays above

O[Si](c1ccccc1)(c1ccccc1)c1ccccc1
active: [1] 4.82 µM | [2] 29.5 µM | [4] 14.8 µM | [6] 8.71 µM | [16] 20 µM
inactive: all other assays above
